Columns and labels:
Assay type in all cases: functional
[1] = molecular target: Solute carrier family 2, facilitated glucose transporter member 1 (Homo sapiens) (UniProt P11166); assay: ST_JUDE_LEISH: Cytotoxicity at 2uM final concentration against transgenic Leishmania Mexicana promastigotes LmGLUT1 that are glucose transport deficient and complemented with the human glucose transporter GLUT1. Activity is measured by DNA content using SYBR green in vitro
[2] = molecular target: Hexose transporter 1 (Plasmodium falciparum) (UniProt O97467); assay: ST_JUDE_LEISH: Cytotoxicity at 2uM final concentration against transgenic Leishmania Mexicana promastigotes LmPfHT that are glucose transport deficient and complemented with the Plasmodium falciparum hexose transporter. Activity is measured by DNA content using SYBR green in vitro
[3] = molecular target: Glucose transporter (Leishmania mexicana) (UniProt O61059); assay: ST_JUDE_LEISH: Cytotoxicity at 2uM final concentration against transgenic Leishmania Mexicana promastigotes LmGT2 that are glucose transport deficient and complemented with the L. Mexicana glucose transporter 2. Activity is measured by DNA content using SYBR green in vitro

Solute carrier family 2, facilitated glucose transporter member 1 (Homo sapiens), sequence (P11166 whole entry): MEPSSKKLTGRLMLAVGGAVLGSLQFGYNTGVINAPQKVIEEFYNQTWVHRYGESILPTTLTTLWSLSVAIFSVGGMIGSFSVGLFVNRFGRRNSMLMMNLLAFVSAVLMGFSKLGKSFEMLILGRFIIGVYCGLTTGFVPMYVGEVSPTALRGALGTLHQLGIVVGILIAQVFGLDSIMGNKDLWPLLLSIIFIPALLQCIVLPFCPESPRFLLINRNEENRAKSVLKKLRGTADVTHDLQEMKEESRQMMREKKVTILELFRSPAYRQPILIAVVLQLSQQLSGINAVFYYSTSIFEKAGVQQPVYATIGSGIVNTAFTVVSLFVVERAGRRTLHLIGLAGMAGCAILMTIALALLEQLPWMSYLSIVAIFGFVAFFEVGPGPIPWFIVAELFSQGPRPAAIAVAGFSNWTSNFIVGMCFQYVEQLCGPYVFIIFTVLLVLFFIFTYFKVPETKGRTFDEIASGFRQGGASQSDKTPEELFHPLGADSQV

| SMILES | inhibition [1] [%] | inhibition [2] [%] | inhibition [3] [%] |
| --- | --- | --- | --- |
| NCCCNc1nc(Nc2ccc(C(F)(F)F)cc2F)c2c(=O)[nH]ccc2n1 | 3.4 | 3.63 | 0.74 |
| Cc1csc(-c2nc(NCc3cccnc3)ncc2-c2ccsc2)n1 | 2.02 | 2.53 | 3.04 |
| CCN1CCC(N(Cc2ccc(-c3ccc(C(F)(F)F)cc3)cc2)C(=O)CCCCn2c(CCc3cccc(F)c3F)nc(=O)c3ccccc32)CC1 | 1.08 | -1.15 | -0.6 |
| N#Cc1ccc(N2C[C@@H](OCc3ccccc3)C[C@H]2C(=O)NCCC(c2ccccc2)c2ccccc2)c2ccccc12 | 5.42 | 4.29 | 3.78 |
| N#Cc1cccc(NC(=O)C2=C(CCc3ccc4c(c3)OCO4)NC(=O)NC2c2cccc(C#N)c2)c1 (stereo not drawn) | -0.43 | 0.52 | -0.7 |
| O=C(Nc1ccc(N2CCN(Cc3ccccc3Cl)CC2)cc1)c1ccc([N+](=O)[O-])o1 | 71.5 | 51.2 | 11.1 |
| Cc1ccccc1C1CCN(C2CCC(NC(=O)/C=C/c3ccc4c(c3)OC(F)(F)O4)CC2)CC1 (stereo not drawn) | 0.14 | 5.21 | 2.92 |
| Cc1ccc(C2CCN(CCCCNC(=O)c3ccc(NC(=O)c4ccc(Cl)cc4)cc3)CC2)c(OCC(F)(F)F)c1 | 0.04 | 1.32 | 0.66 |
| COc1ccc(NC(=O)c2cn(-c3ccc(C(C)(C)C)cc3)nc2C)cc1N1CCN(C)CC1 | 1.31 | 0.2 | 1.64 |
| O=C(N1CCN(c2ccc(C(F)(F)F)cc2[N+](=O)[O-])CC1)C(Cl)(Cl)Cl | 3.26 | 3.64 | 1.86 |
| COc1ccc(Cl)cc1N1CCN(CCCNC(=O)c2ccc(-c3nc4cc(Cl)c(F)cc4[nH]3)cc2)CC1 | 2.81 | 2.7 | 3.92 |
| CC(C)(C)c1cc(Cn2ccnc2)cc(C(C)(C)C)c1O | 6.9 | 9.32 | 4.9 |
| CC(C)(C)c1cc(C(=O)Nc2cccnc2)cc(C(=O)Nc2cccnc2)c1 | 2.58 | 1.97 | 2.38 |
| CN(C)CC(O)COc1ccc(Nc2ncc([N+](=O)[O-])c(Nc3ccccc3O)n2)cc1 (stereo not drawn) | 2.66 | 3.7 | 1.45 |
| C=CCc1cc(Cc2cnc(N)nc2N)cc(CCC)c1OC | 15.3 | 12.5 | 8.6 |
| CC(=O)Nc1ccc(OCCCCN(Cc2ccccc2OC(F)(F)F)c2ccc(C(F)(F)F)c(C#N)c2)c(Cl)c1 | 1.46 | 4.12 | 7.95 |
| Cc1ccc(CNC(=O)c2cnc(N3CCN(c4ccncc4)CC3)c(Cl)c2)cc1 | 4.68 | 6.64 | 3.12 |
| Cc1cnccc1/C=C/c1cccc(OCCCN2CCc3ccc(S(C)(=O)=O)cc3CC2)c1 | 2.21 | 2.58 | 2.19 |

| SMILES | inhibition [1] [%] | inhibition [2] [%] | inhibition [3] [%] |
| --- | --- | --- | --- |
| CC(CC(=O)NCC1(c2ccc(F)cc2Cl)CCOCC1)C(=O)c1ccc(Cl)cc1 (stereo not drawn) | 0.34 | 1.23 | 1.88 |
| Cc1nc(N)nc(N)c1CCCOc1ccccc1Br | 5.7 | 8.36 | 2.57 |
| N#Cc1ccc(-c2ccc(C(=O)NCCCCN3CCC(c4cc(Br)c5c(c4O)CCCC5)CC3)cc2)cc1 | 0.25 | 0.94 | -0.42 |
| Fc1ccc2[nH]c(-c3ccccc3)nc2c1CN1CCC(N2CCCC2)CC1 | -0.78 | 0.83 | 2.29 |
| CN(C)C(CNC(=O)c1cc(-c2ccncc2)c(-c2ccc(Cl)c(O)c2)o1)c1ccccc1 (stereo not drawn) | 1.95 | 1.6 | 8.87 |
| c1ccc2nc(NCCCCCCCCNc3ccc4ccccc4n3)ccc2c1 | 5.37 | 3.68 | 4.58 |
| Cc1cccc2nc(-c3ccc(-c4ccc(NC(=O)NCc5ccc(F)cc5)cc4)cc3)[nH]c12 | 0.56 | 0.89 | 0.63 |
| Cc1ccc(Cn2cnc3cc(C(=O)Nc4ccc(-c5cccc(CN(C)C)c5)cc4)ccc3c2=O)o1 | 75.5 | 59 | 51.1 |
| CCC[C@@H]([C@@H](CC1CCCCC1)C(=O)N[C@H](C(=O)Nc1nccs1)C(C)(C)SCCOCCOCC)N(O)C=O | 6.4 | 5.16 | 5.39 |
| CC(C)(CNC(=O)[C@H]1CCCCN1)c1nc(-c2ccc(Cl)c(O)c2)c(-c2ccncc2)[nH]1 | 5.66 | 4.64 | 6.24 |
| CC1(C)N=C(N)N=C(N)N1c1cccc(C(F)(F)F)c1 | -1.8 | -0.92 | -3.44 |
| O=C(Nc1ccc(Oc2ccccc2)cc1)N(Cc1ccc(-c2ccc(CN3CCNCC3)cc2)cc1)C1CCN(Cc2ccccc2)CC1 | -1.93 | -1.14 | -0.33 |
| COc1cc2nc(C)nc(Nc3cccc(Br)c3)c2cc1OC | -0.77 | -0.52 | -0.03 |
| O=C(CCCCCNC(=O)c1ccc(O)c(-c2ccc(Cl)c(Cl)c2)c1)NCCN1CCOCC1 | 4.35 | 3.57 | 2.65 |
| OC(CNc1ccnc(Nc2ccc(Cl)cc2)n1)c1ccccc1C(F)(F)F (stereo not drawn) | 10 | 9.74 | 5.08 |
| CC(C)(CN)c1nc(-c2ccc(Cl)c(O)c2)c(-c2ccnc(N)n2)[nH]1 | -0.87 | -0.81 | -1.58 |
| N=C(N)NCC=C(c1ccccc1)c1ccccc1 | 8.32 | 5.26 | 6.35 |
| O=C(Nc1ccc(CCNCc2ccccc2)cc1)Nc1ccc(OC(F)(F)F)cc1 | -1.69 | -0.14 | 0.49 |

Source: ChEMBL document CHEMBL3433997, “St. Jude Leishmania screening dataset” (2016)
